Experimental data as given in the supplement of paper PMC3616981.
± gives the standard deviation of the averaged measurements.

Compound: CC(C)c1cccc(C(C)C)c1N1C(=O)c2ccc(O)cc2C1=O
Assay: BioMAP readout fold decrease vs vehicle (vehicle/treated); higher = stronger decrease of the readout vs vehicle (values <1 mean increase)
Experimental: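 BioSeek BioMAP human primary cell (co-)culture systems (3C, 4H, LPS, SAg, BE3C, CASM3C, hDFCGF, KF3CT) treated with 5HPP-33 at 1.48, 4.44, 13.3 and 40 µM. Read-outs are protein levels by ELISA, proliferation and SRB total protein. Duplicate rows per assay are averaged as replicates. Tested in ToxCast Phase II for this study; exposure time not stated.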
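Also: Co-cultures of keratinocytes, bronchial epithelial and smooth muscle cells, fibroblasts, HUVECs and PBMCs under stimuli like LPS, TNF-α, IFN-γ, IL-1β, TGF-β or EGF, SRB reflecting cytotoxicity.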

Target | BioMAP readout fold decrease (1.48 µM) | BioMAP readout fold decrease (4.44 µM) | BioMAP readout fold decrease (13.3 µM) | BioMAP readout fold decrease (40 µM)
KF3CT_MCP1 | 1.03 ± 0.041 | 0.926 ± 0.043 | 0.7754 ± 0.0028 | 1.14 ± 0.36
4H_VCAM1 | 0.977 ± 0.017 | 0.978 ± 0.044 | 1.06 ± 0.018 | 2.2 ± 0.07
4H_SRB | 1.05 ± 0.014 | 1.12 ± 0.016 | 1.25 ± 0.031 | 1.44 ± 0.041
